The text below walks through data of PubChem BioAssay AID800 (PCMD, 2007).

Screen size: about 220,000 compounds; about 650 (0.3%) were called active. Many of the other results were omitted from the sample, so actives are more common in it than they were. Unmarked numbers belong to inactive results. No stated cut-off is given here; in the data, active means inhibition above about 40%; inactive means the rest.

Sequence of Coagulation factor XII (Homo sapiens) (P00748 20-372 limits assumed): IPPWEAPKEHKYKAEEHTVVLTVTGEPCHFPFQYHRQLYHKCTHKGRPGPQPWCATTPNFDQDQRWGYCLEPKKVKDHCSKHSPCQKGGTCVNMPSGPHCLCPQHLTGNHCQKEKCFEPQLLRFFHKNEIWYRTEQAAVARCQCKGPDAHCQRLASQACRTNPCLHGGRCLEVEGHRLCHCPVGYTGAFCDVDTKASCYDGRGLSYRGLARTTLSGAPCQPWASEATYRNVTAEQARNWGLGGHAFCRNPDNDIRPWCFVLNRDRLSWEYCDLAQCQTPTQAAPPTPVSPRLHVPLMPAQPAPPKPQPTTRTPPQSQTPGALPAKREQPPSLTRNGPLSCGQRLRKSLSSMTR
Sequence of Coagulation factor XII (Homo sapiens) (P00748 373-615 limits assumed): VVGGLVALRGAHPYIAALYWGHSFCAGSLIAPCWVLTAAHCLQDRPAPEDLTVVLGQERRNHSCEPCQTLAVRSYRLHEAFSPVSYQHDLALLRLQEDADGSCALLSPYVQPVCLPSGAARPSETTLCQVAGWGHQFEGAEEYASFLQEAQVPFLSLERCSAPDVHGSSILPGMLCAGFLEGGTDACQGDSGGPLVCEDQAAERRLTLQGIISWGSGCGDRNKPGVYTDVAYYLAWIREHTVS

The experiment has as its target Coagulation factor XII (Homo sapiens) (UniProt P00748). Briefly: human FXIIa protease inhibitors, primary screen, biochemical, 1536-well (AID 800).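 Further: 0% = enzyme with no compound and 100% = blank without enzyme.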 Conditions: purified FXIIa, Boc-QGR-AMC fluorogenic substrate, 2 h; at 5 µM; hits give high values.
By inhibition is commonly meant the drop in the measured response relative to a control, in per cent. For the compound `CCN(CC)CCC(c1ccc2c(c1)OCO2)c1c(OC)cc(OC)c2c(-c3ccccc3)cc(=O)oc12` (centres undefined), the inhibition is 8.45%. Regarding `Cc1ccc(-n2ncc3c(=O)[nH]cnc32)c(C)c1`, the inhibition was 54% (active). The figure for `Cc1nc(C(=O)NCc2ccccc2)sc1C1(C)CC(c2cccnc2)=NO1` (centres undefined) is 6.55%; for `CCOC(=O)COc1nc(C)cc(C(F)(F)F)c1C#N` it is -0.55%. Then `NS(=O)(=O)c1ccc(CCNC(=O)NC2CCCCC2)cc1`, with 15%. The figure for `Cc1ccc(NC(=O)Nc2cc(-c3ccccc3)nn2C)cc1Cl` is -1.26%; for `O=c1c2ccccc2cnn1Cc1n[nH]c(=S)n1-c1ccccc1F` it is 4.28%; for `CCc1ccc2nc(Nc3ncc(C(C)=O)c(C)n3)nc(C)c2c1` it is 6.31%. Regarding `CSc1nc(C)nc(C2CC2)c1C#N`, the inhibition was 1.66%. Then `COC(=O)CCCC1=CC2=CC(=O)C(C)(OC(=O)c3cccs3)C(=O)C2=CN1CC(C)C` (centres undefined), with 7.73%; and `Cn1c(S(=O)(=O)O)nc2ccccc21`, with -0.32%.

Consider `CN(C)c1ccnc2sc3c(=O)n(Cc4ccccc4)cnc3c12`, for which the inhibition is 2.78%. The figure for `CC(C)=CCc1c(O)c(CC=C(C)C)c2occ(-c3ccc(O)cc3)c(=O)c2c1O` is 7.17%.

On to `Cc1cccc(NC(=O)c2ccc3ccccc3n2)n1`, for which the inhibition was 16%. `CCOCC(=O)Nc1sc2c(c1C(=O)OCC)CCCC2`: the inhibition is 5.03%. The figure for `C#CCOCCOCCOCCNc1nc(N2CCN(C(=O)[C@H](CCC(=O)O)n3cc(C(N)CO)nn3)CC2)nc(N2CCN(C(=O)[C@H](CCCCN)n3cc(C(N)CC(C)C)nn3)CC2)n1` (some centres undefined) is 5.53%; for `O=c1cc(CCl)nc2scc(-c3ccccc3)n12` it is 6.87%; for `COc1ccc(CCNC(=O)CCn2c(=O)oc3ccccc32)cc1OC` it is 7.51%.

Take `COc1cc(OC)c2ccc(=O)oc2c1C(CCN1CCN(c2ccccc2)CC1)c1ccc2c(c1)OCO2` (centres undefined): the inhibition was 7.95%. The figure for `COc1ccc(CCNC(=O)Cn2c(=O)n(CC3CCCO3)c(=O)c3ccccc32)cc1OC` (centres undefined) is -8.44%. The figure for `CCNc1nc(Oc2ccc(C(=O)OC)cc2)nc(N2CCOCC2)n1` is 9.71%. In the case of `Nc1nc(Sc2ncccc2[N+](=O)[O-])n[nH]1`, the inhibition is 7.38%. In the case of `Fc1ccc(-c2csc(-c3ccc(C4SCCS4)cc3)n2)cc1F`, the inhibition was 7.1%. The figure for `CCC/C(C)=N\Nc1nc2c(c(=O)n(C)c(=O)n2C)n1C` is 5.02%; for `C=CCC1(C#N)C(=S)NC(C)=C(C(=O)OCC)C1c1ccccc1` (centres undefined) it is 6.96%. Then `CS(=O)(=O)c1ccc2nc(NC(=O)c3ccc(N4CCCC4=O)cc3)sc2c1`, with 1.85%; and `Cc1cccc(NC(=O)c2cc(N3C(=O)CCC3=O)ccc2Cl)n1`, with 50.5% (active); and `CC1(C)CC(=O)C=C(Nc2ccccc2)C1`, with 6.92%.

For the compound `COc1ccc2[nH]c(C(=O)Nc3ccccc3Cl)cc2c1`, the inhibition is 6.03%.

As for `CC1CC(C)(C)n2c(O)c(N=NC(N)=S)c3cccc1c32` (centres undefined), the inhibition was 30.2%. The figure for `COc1ccc(SCCN2CCN(CC(C)C)CCC2=O)cc1` is 7.64%.

Take `Cc1cccc(NC(=O)c2nc[nH]c2C(=O)NCC(=O)OCc2ccccc2)c1`: the inhibition is 7.76%. Then `CCCc1ccc(C(=O)[C@@H]2[C@@H](C(C)=O)N3c4ccc(F)cc4C=C[C@@H]3[C@@]23C(=O)Nc2ccccc23)cc1`, with 8.48%. As to `COC(=O)c1cc(S(=O)(=O)N2CCC(C(N)=O)CC2)oc1C`, the inhibition was 1.7%. The figure for `CCOC(=O)C(=CNNc1ccsc1C(=O)OC)C(=O)OCC` is 8.52%; for `CC(C)C(=O)N1CCC2(CC1)Oc1ccc(F)cc1C(=O)C21CC(c2ccccc2)=NO1` (centres undefined) it is 8.49%; for `CC(C)S(=O)(=O)c1csc(NC(=O)Nc2ccc(Cl)cc2)c1Cl` it is 6.02%. For the compound `CCOC(=O)c1c(N)sc2c1CCCC2=O`, the inhibition was 5.97%.

As to `COc1ccc2c(c1)c1ncn(Cc3ccccn3)c(=O)c1n2C`, the inhibition was -1.96%.

Turning to `CCOC(=O)c1c(NC(=S)NC(=O)c2ccco2)sc2c1CCCC2`, the inhibition is 23.9%.

For the compound `Cc1[nH]n(C)c(=O)c1C(=O)c1c(-c2c(Cl)cccc2Cl)noc1C`, the inhibition is 2.28%. The figure for `Cc1cnc(NC(=O)c2ccccn2)s1` is 7.08%; for `CC(C)c1nc(SCC(=O)NC(=O)NC(C)(C)C)n[nH]1` it is 12.8%; for `COc1cccc(Nc2nnc(SCC(=O)N3CC(=O)Nc4ccccc43)s2)c1` it is 5.5%.

Turning to `COc1ccc(CNC(=O)C2CC(c3ccc(C(F)(F)F)cc3)=NO2)cc1` (centres undefined), the inhibition is 7.68%. The figure for `S=c1[nH]nc(-c2cc(-c3ccsc3)n[nH]2)n1-c1ccccc1` is 4.05%. Then `CCOC(=O)c1c(NC(=O)c2ccc(Br)o2)sc2c1CCCC2`, with 44% (active); and `C=C1CCN([C@H](C(=O)NCc2cc(OC)c(OC)c(OC)c2)C(C)C)S(=O)(=O)c2ccccc21`, with 4.35%; and `CSCC[C@H](NC(=O)CCCn1nnc2ccccc2c1=O)C(=O)O`, with 4.87%. Then `COC(=O)c1c(C)oc(C)c1S(=O)(=O)NCc1ccc(Cl)cc1`, with 6.03%.

Take `C=CCn1c(=S)sc2c(=O)[nH]c(C)nc21`: the inhibition was 1.68%. Then `CCCCN1Cc2c(nc3cc(-c4ccccc4)[nH]n3c2=O)C1=O`, with -5.1%; and `COC(=O)[C@H](Cc1ccccc1)NC(=O)Nc1ccc(OC)cc1`, with 4.58%.

Regarding `CN=C1C=C/C(=N/N=c2\ccn(O)cc2C)C=C1C`, the inhibition is 12.1%. The figure for `COc1cc(NC(=O)c2cncc(-c3ccc(C#N)cc3)c2)cc(C(=O)Nc2cccc(C(F)(F)F)c2)c1` is 3.5%; for `COc1ccc(C2/C=C\CN(S(=O)(=O)c3cccs3)CC(=O)N2Cc2ccc(F)cc2)cc1` (centres undefined) it is 9.45%; for `C/C=N/N(c1ccccc1)c1ccccc1` it is 4.81%. Then `COC(=O)c1ccc(Oc2nc(NC(C)C)nc(SC)n2)cc1`, with 44% (active). Turning to `O=[N+]([O-])c1cc([N+](=O)[O-])c2cccnc2c1O`, the inhibition is 3.18%. The figure for `COc1ccccc1C1CCN(C(=S)Nc2ccc(Br)cc2)CC1` is 3.05%; for `C=C(C)C(=O)O[C@H]1C/C(C)=C\C(=O)/C=C(\C)[C@H](O)[C@@H]2OC(=O)C(=C)[C@@H]21` it is 8.34%. `Cc1ccc(SCc2c(C(=O)N/N=C/C3CC=CCC3)nnn2-c2nonc2N)cc1` (centres undefined): the inhibition was 9.39%.

`CC/C(=N\NC(=S)NC(C)C)c1ccc(OC(F)F)cc1`: the inhibition was 52.2% (active).

For `CC1Cc2ccccc2N1CC(=O)Nc1ccc(S(N)(=O)=O)cc1` (centres undefined), the inhibition was 7.97%. With `CC(C)(C)c1cc(C(=O)N/N=C/c2ccc([N+](=O)[O-])s2)n[nH]1`, the inhibition is 7.22%.

Regarding `Cc1noc(C)c1C(=O)OCC(=O)N1CCN(S(=O)(=O)c2ccc3ccccc3c2)CC1`, the inhibition was 1.83%.

On to `COc1c(O)cc2oc(-c3ccc(O)c(O)c3)cc(=O)c2c1O`, for which the inhibition was 2.88%. The figure for `CC(C)=CCC/C(C)=C/C(=O)O` is 4.62%; for `CCN(CC)C(=O)CC(c1ccc2c(c1)OCO2)c1c(OC)cc(OC)c2c(-c3ccccc3)cc(=O)oc12` (centres undefined) it is -2.49%. `Cc1ccc(S(=O)(=O)NC(=O)N2CCCN(Cc3ccc(F)cc3)CC2)cc1`: the inhibition was 3.56%. Regarding `CCOc1c(Nc2cccc(Cl)c2)c(=O)c1=O`, the inhibition was 8.16%. The figure for `Cc1ccccc1Nc1c(-c2ccccc2)nc2ncccn12` is 5.54%; for `O=C(NNC(=S)NC1CC2CCC1C2)c1ccc(Cl)cc1` (centres undefined) it is 7.4%; for `CCOc1cc(CN2CCN(C(=O)CC(C)C)CC2)ccc1OC` it is -3.42%. Then `CCCC[C@@H]1CN=C(N)N1CCc1cc(C(F)(F)F)cc(C(F)(F)F)c1`, with 2.17%. Then `O=C(Nc1cccnc1Oc1ncnc2cc(Cl)ccc12)c1ccc(F)cc1`, with 0.47%. Consider `Nc1ccccc1C(=O)NC1CCCCNC1=O` (centres undefined), for which the inhibition was 3.81%. The figure for `COC(C[C@@H](O)[C@H](C)[C@H](O)COCc1ccccc1)OC` is 4.52%.

Turning to `CC(C)(C)CN1C(=O)C(=O)NC[C@H]1Cc1cccc2ccccc12`, the inhibition is 4.1%. Then `O=C(NC1CCN(Cc2ccccc2)CC1)c1ccc(Oc2cc(Cl)cc(Cl)c2)o1`, with 6.33%; and `Cc1nn2c(NCCN(C)C)c3c(nc2c1-c1ccccc1)CCC3`, with 10.3%; and `COC(=O)c1ccc(Oc2nc(Nc3ccc(F)cc3)nc(N3CCCC3)n2)cc1`, with -2.89%.

In the case of `Cc1cc(=O)[nH]c(S)c1C#N`, the inhibition is -0.28%. For the compound `O=C(Nc1ccc(F)cc1)c1cc2c(s1)CCCC2`, the inhibition was 8.77%.

`O=C(NC1CC1)C1=C[C@H](c2c[nH]c3ccccc23)C[C@H](OCc2ccc(CO)cc2)O1`: the inhibition was 1.62%. Then `COc1ccc(C(CC(=O)N2CCN(c3ccccc3)CC2)c2c(O)cc(OC)cc2OC)cc1` (centres undefined), with 1.72%; and `CC(C)(C)NC(=O)/C(=C/c1cccnc1)NC(=O)c1ccco1`, with 15.3%; and `COCCN(C(=S)Nc1cccc(Cl)c1C)C(C)c1ccco1` (centres undefined), with 6.59%.

Turning to `Nc1nnn(CC(=O)N/N=C/c2ccc(O)cc2)n1`, the inhibition was 16.2%. Then `Nc1nnc(SCC(=O)NC2CCCc3ccccc32)s1` (centres undefined), with -2.74%.

`Cc1ccc(/C=C/C(=O)O)cc1S(=O)(=O)N1CCC(Cc2ccccc2)CC1`: the inhibition is 6.76%.

Consider `Cc1c(C#N)c2ncn(CC#N)c(=O)c2n1-c1ccccc1`, for which the inhibition was 7.67%. In the case of `Cc1onc(-c2ccc(Cl)cc2)c1-c1ccnn1S(=O)(=O)c1ccc(Cl)cc1`, the inhibition is 3.87%. The figure for `CC(C)c1ccc(NC(=S)NC2CC3C=CC2C3)cc1` (centres undefined) is 3.63%.
